The whole screen tested about 310,000 compounds, of which about 1,300 (0.42%) were called active. Only a selection was taken, and actives are over-represented in it overall. Unmarked numbers belong to inactive results. Rule as the data show it: active = inhibition above about 50%; inactive = the rest.

This test addresses Dual specificity tyrosine-phosphorylation-regulated kinase 1A (Rattus norvegicus) (UniProt Q63470). Description: rat Dyrk1A kinase inhibitors, primary screen, biochemical, single point, plate reader (AID 504441).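 Also: plate controls were vehicle with enzyme for no effect and no enzyme for full effect.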 Conditions: ADP-Glo luminescence, NFATc1 peptide, at 12.5 µM, active compounds read high. Background: ADP-Glo turns the ADP formed in a reaction into a luminescent signal.
On to `O=C(NNC(=O)c1ccccc1O)c1ccccc1O`, for which the inhibition was -1.63%.

As to `O=[N+]([O-])c1ccc(NCCCN2CCOCC2)c(Cl)c1`, the inhibition was 0.781%.

As to `CNN/C(N=Cc1ccc([N+](=O)[O-])s1)=N\S(=O)(=O)c1cc(C)c(Cl)cc1SCc1ccccc1`, the inhibition was 1.25%.

For `COc1ccc(S(=O)(=O)N(C)C[C@@H]2Oc3ccc(NC(=O)Nc4c(C)noc4C)cc3C(=O)N([C@H](C)CO)C[C@@H]2C)cc1`, the inhibition is 1.82%.

Consider `CN(C)C(=S)N=c1ssc(=S)n1Cc1ccco1`, for which the inhibition is 0.385%.

On to `Oc1ccc2nc(Cc3ccccc3)[nH]c2c1`, for which the inhibition was 10.9%.

Turning to `N#Cc1cccc(CN2CCC(=O)N(CCO)CC2)c1`, the inhibition was 12.9%.

As for `CCOc1ccc(CCNC(=O)CCc2nnc3ccc(N4CCCC4)nn23)cc1OCC`, the inhibition was 17.6%.

As to `NS(=O)(=O)c1ccc(-c2ccc(/C=C3\SC(=O)NC3=O)o2)cc1`, the inhibition is 87.9% (active).

Regarding `CC(C)(C)OC(=O)N1CCC(C(=O)Nc2cccc(C(=O)NCCc3ccccc3)c2)CC1`, the inhibition is -16.9%.

Regarding `Oc1[nH]c2ccccc2c1N=Nc1c(F)c(F)c(F)c(F)c1F`, the inhibition is 4.41%.

`Cc1c(NS(=O)(=O)c2cccc(C(=O)Nc3ccc(SC(F)F)cc3)c2)c(=O)n(-c2ccccc2)n1C`: the inhibition is -4%.

Regarding `O=C1CCN(Cc2ccccc2)CCN1[C@H](CSc1ccccc1)c1ccccc1`, the inhibition is 7.38%.

Consider `O=C(NCC1(N2CCCCC2)CCCCC1)c1cccc(S(=O)(=O)Nc2ccccc2Cl)c1`, for which the inhibition was -5.86%.

With `CSc1ccc(S(=O)(=O)N2CCC(C(=O)NCCc3ccccc3)CC2)cc1`, the inhibition was -0.684%.

`COc1ccc(C(CNC(=O)c2cccc(S(=O)(=O)Nc3ccc(Br)cc3)c2)N(C)C)cc1` (stereo not drawn): the inhibition is -0.345%.

Consider `Cc1ccccc1Nc1nc(-c2cccnc2)cs1`, for which the inhibition was 9.73%.

With `Oc1cccc(CCc2ccccn2)c1`, the inhibition was 7.91%.

Take `CC(C)(C)OC(=O)N(Cc1ccccc1)Cc1ccc(OCc2cccc(NC(=O)c3ccccc3)c2)cc1`: the inhibition was -3.26%.

On to `CCN1C(=NCCc2cccnc2)N[C@@H](c2ccccc2)C(C(=O)OC)=C1C`, for which the inhibition was 53.7% (active).

Regarding `O=C1OCC2=C1C(c1ccc(Cl)cc1)c1cc3c(cc1O2)OCO3` (stereo not drawn), the inhibition was -1.45%.

For `COc1cc(C2c3cc4c(cc3C(O)C3COC(=O)C23)OCO4)cc(OC)c1OC` (stereo not drawn), the inhibition was 0.167%.

`N#Cc1cccc(CN2CCC(=O)N([C@H](CO)c3ccccc3)CC2)c1`: the inhibition was 50.1% (active).

`NC(=S)c1ccc(C(N)=S)o1`: the inhibition is 61.8% (active).

With `O=C(CC1SCCNC1=O)Nc1ccc(Cl)c(Cl)c1` (stereo not drawn), the inhibition was -4.03%.

On to `CCc1nnc(NC(=O)c2cc(S(=O)(=O)N3CCN(CC)CC3)ccc2Cl)s1`, for which the inhibition is 7.13%.

In the case of `Cc1cc(C(=O)N/N=C/c2ccc(O)c([N+](=O)[O-])c2)c(C)n1-c1ccc(F)cc1`, the inhibition is -6.46%.

For the compound `CCOC(=O)COc1cc(O)c2c(=O)cc(-c3ccccc3)oc2c1`, the inhibition was -1.6%.

As for `O=[N+]([O-])c1ccc(COc2ccccc2CN2CCOCC2)cc1`, the inhibition was 4.81%.

For the compound `CN1C(=O)/C(=C\c2ccc(-c3ccccc3)o2)SC1=S`, the inhibition is -4.31%.

With `CC1CCN(C2=NC(=O)/C(=C/c3ccc(O)cc3)S2)CC1`, the inhibition was 22.4%.

Regarding `COc1ccc2oc(C)c(NC(C)=O)c2c1`, the inhibition is 1.53%.

Regarding `Oc1ccc(-c2nc3ccccc3nc2-c2ccc(O)cc2O)c(O)c1`, the inhibition was 76.3% (active).

Turning to `Cc1cccc(NC(=S)N2CCC(C(=O)c3ccc(F)cc3)CC2)c1`, the inhibition was 10.4%.

With `O=C1C=C(NS(=O)(=O)c2ccccc2)C(=O)c2ccccc21`, the inhibition is 0.22%.

In the case of `O=C1CSC(=S)N1/N=C/c1ccc(O)c([N+](=O)[O-])c1`, the inhibition was 90.8% (active).

Take `CC(=NNC(=S)N1CCCCCC1)c1ccccn1`: the inhibition was 0.973%.

Consider `O=C(NC(Nc1nc2ccc([N+](=O)[O-])cc2s1)(C(F)(F)F)C(F)(F)F)c1ccccc1`, for which the inhibition is 73.9% (active).

For `OCC(O)C1OCOC(C(O)CO)C1O` (stereo not drawn), the inhibition is -1.78%.

As to `CCCN(CC(=O)Nc1ccccc1C)C(=O)c1ccc(OCC(=O)N2CCOCC2)c(OCC)c1`, the inhibition was -7.61%.

Consider `COc1ccc(NC(=O)CCN2C(=O)/C(=C/c3ccc4c(c3)OCO4)SC2=S)cc1`, for which the inhibition is -2.32%.

On to `O=C(c1cccc(S(=O)(=O)N2CCCCCC2)c1)N1CCN(Cc2ccccc2)CC1`, for which the inhibition is -0.662%.

Regarding `NNC(=O)c1nnn(-c2nonc2N)c1CN1CCCC1`, the inhibition was 15.1%.

For the compound `Cc1nc2ccccc2nc1N/N=C/c1ccc(O)cc1O`, the inhibition is 9.74%.

On to `O=C(NN=CC=Cc1ccccc1)C(O)C(O)C(=O)NN=CC=Cc1ccccc1` (stereo not drawn), for which the inhibition was 1.04%.

`CC(=O)Oc1ccc2c(C)c(CC(C)O)c(=O)oc2c1` (stereo not drawn): the inhibition was 2.53%.

As for `COc1ccc(-c2nc3cc(C)ccn3c2NC2CCCCC2)cc1SC1CCCCC1`, the inhibition was 1.83%.

For `O=[N+]([O-])c1cc(Br)c(O)c(/C=N/Nc2nc3ccccc3s2)c1`, the inhibition was 32.7%.

`Cc1ccc(/C=C(\C#N)C(=O)Nc2cccc3ncccc23)o1`: the inhibition was 84.4% (active).

`Oc1ccc(-c2[nH]ncc2-c2nc3ccccc3s2)c(O)c1`: the inhibition was 66.5% (active).

With `COc1ccccc1N(CC(=O)Nc1c(C)n(C)n(-c2ccccc2)c1=O)S(=O)(=O)c1ccccc1`, the inhibition was 8.43%.

As for `O=S(=O)(Cc1ccc(Cl)cc1Cl)c1ccc(Cl)cc1`, the inhibition was -0.684%.

`COc1ccccc1C(=O)Nn1c(-c2cccs2)nc2ccccc2c1=O`: the inhibition was 32.3%.

Consider `COc1ccc2oc(N)c(C=O)c(=O)c2c1`, for which the inhibition is 59.5% (active).

Take `O=S1(=O)CSCS(=O)(=O)C1`: the inhibition is -4.37%.

With `CCCCNC(=O)C(C)N(CCN(C)C)C(=O)CCCN1C(=O)NC(c2ccc(Cl)cc2)C(C(=O)OCc2ccccc2)=C1C` (stereo not drawn), the inhibition was 5.26%.

`C#CCOCCOCCOCCNc1nc(N2CCN(C(=O)Cn3cc(CCO)nn3)CC2)nc(N2CCN(C(=O)Cn3cc(CCCN=C(N)N)nn3)CC2)n1`: the inhibition was 4.84%.

Consider `CCOCCCNC(=O)C(NC(=O)c1ccc(=O)[nH]c1)c1ccc(C)cc1` (stereo not drawn), for which the inhibition was 4%.

In the case of `Cn1c(=O)[nH]c(=O)c2c1nc(N1CCN(C(c3ccccc3)c3ccccc3)CC1)n2CCO`, the inhibition was 1.27%.

In the case of `CCn1c(NC(=O)c2ccccc2)c(-c2cccs2)c(=O)c2ccccc21`, the inhibition was 65.9% (active).

For `COC1=CC(=O)OC(C)(c2ccccc2)C1` (stereo not drawn), the inhibition is 1.06%.

Take `CC(=O)C1C(c2ccc(Cl)cc2)NC(=O)NC1(O)C(F)(F)F` (stereo not drawn): the inhibition was 57.4% (active).

As to `O=C1C(Cl)=C(Oc2ccccc2)C(=O)c2ccccc21`, the inhibition is 35.4%.

Regarding `CCOC(=O)N(Cc1ccccc1)C1CC1`, the inhibition is -0.945%.

`CC/C(=C(/c1ccccc1)c1ccc(OCC[N+](C)(C)C)cc1)c1ccccc1`: the inhibition is 7.18%.

As for `O=C(Nc1cccc(-c2nc3ccccc3[nH]2)c1)c1ccc(C(=O)Nc2cccc(-c3nc4ccccc4[nH]3)c2)cc1`, the inhibition is 4.53%.

Turning to `CC(C)Cn1cnc2c(SCc3ccc(Cl)cc3)nc(N)nc21`, the inhibition was 7.52%.

As for `c1coc(CNc2ncnc3ccccc23)c1`, the inhibition is 6.44%.

On to `N#CC1=C(N)Oc2cc(N)ccc2C1c1ccccc1` (stereo not drawn), for which the inhibition is 0.0153%.

Take `Cc1nn(-c2ncccn2)c2c1C(=O)CC(C)(C)C2Br` (stereo not drawn): the inhibition was 6.11%.

For the compound `CCc1cc2c(NC(Cc3ccccc3)C(=O)O)ncnc2s1` (stereo not drawn), the inhibition was 2.6%.

For the compound `CC1CCCN(C(=O)Cn2c(=O)oc3cc(S(=O)(=O)N4CCCCC4C)ccc32)C1` (stereo not drawn), the inhibition was 0.0944%.

For `C=C(C)Cn1c(N2CCN(CC)CC2)nc2c1c(=O)[nH]c(=O)n2C`, the inhibition is 55.9% (active).

As to `Cc1ccc(S(=O)(=O)N2C[C@@H]3CCCC[C@@H]3[C@@H](C)[C@H]2c2cn(Cc3ccccc3)c3ccc(F)cc23)cc1`, the inhibition is -0.552%.

As to `CN1C(c2ccc(F)cc2)=CS/C1=C(/C#N)c1nnc2n1-c1ccccc1SC2`, the inhibition is -1.31%.

Regarding `COc1cc2[nH]c(O)c(C=O)c2cc1OC`, the inhibition was 3.93%.

On to `CCOC(=O)C1CCCN(C(=O)C2CCN(S(=O)(=O)c3ccc(Cl)c(C(F)(F)F)c3)CC2)C1` (stereo not drawn), for which the inhibition is -9.38%.

In the case of `NC(CSC1(c2ccccc2)c2ccccc2-c2ccccc21)C(=O)O` (stereo not drawn), the inhibition is -0.913%.

`CCOC(=O)Cn1c(=O)n(Cc2ccc(OC)cc2)c(=O)c2cccnc21`: the inhibition is 2.78%.

Regarding `Nc1nc(NCCCN2CCOCC2)nc(Nc2ccccc2)c1[N+](=O)[O-]`, the inhibition was 67.2% (active).

As for `O=C(OCCOc1ccccc1Cl)c1cc(S(=O)(=O)N2CCCCC2)ccc1N1CCOCC1`, the inhibition was -7.28%.

Take `CC1CN(c2nc(Nc3ccccc3)nc(N)c2[N+](=O)[O-])CC(C)O1` (stereo not drawn): the inhibition was 42%.

As to `Cc1cccc(-c2nc(Nc3ccc(O)cc3)c3ccccc3n2)c1`, the inhibition is 62% (active).

For `COc1ccc(C2NCCCC2c2ccccc2)cc1` (stereo not drawn), the inhibition was -2.56%.

`COc1ccc2oc(N)nc2c1`: the inhibition is 7.05%.

`CCOC(=O)C1C(c2ccc(O)cc2)NC(=O)NC1(O)C(F)(F)F` (stereo not drawn): the inhibition is 2.32%.

In the case of `CC(=O)OC1CCC2C3CCC4=C(CC(F)C(=O)C4)C3CCC12C` (stereo not drawn), the inhibition was -2.02%.

Consider `C=CC(=O)Nc1ccc(Nc2ccnc(Nc3ccc(N4CCN(C)CC4)cc3)n2)cc1`, for which the inhibition is 24.1%.

In general, inhibition refers to the relative decrease from the control value, in per cent.

(Values after PubChem BioAssay AID504441 (Broad Institute, 2011).)
